High-throughput results as filed in PubChem.
USP1 inh – USP1/UAF1 (human) deubiquitinase inhibition. O94782. recombinant USP1/UAF1, Ub-Rhodamine cleavage fluorescence. Potency, µM (doses to about 57.1 µM), inactives show top-dose activity change, negative = inhibition, most hits filed as inhibitors. actives 0.23% (n = 390,000). AID 743255; further: potency means the concentration at half of the fitted maximal effect; on the % scale 0 is the no-effect control and ±100 the full control effect; nearly all actives have a fitted effect of over 60% in size
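In this screen, compounds sit with the deubiquitinase complex (1nM) for 15 min at room temperature before Ub-Rho is added at 150nM final. Fluorescence rise is then followed for 6 reads every 60 seconds.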
S2 tox – reduces viability in counter-screen for ATXN expression inhibitors; Potency, µM (highest dose often 56.7 µM), most hits filed as cytotoxic; actives 0.49% (n = 400,000); S2 cells (HEK-293 line with an ATXN2-luciferase reporter) viability, CellTiter-Fluor protease fluorescence, 24 h; further: potency means the concentration at half of the fitted maximal effect; nearly all actives have a fitted effect of over 40% in size
IL-1B inflam inh – inhibitors of inflammasome signaling (IL-1 beta secretion) | THP-1 LPS/ATP IL-1B secretion, AlphaLISA, 16 h; active compounds read low | activity change, % at 57.5 µM | actives 4.7% (n = 360,000) | AID 743279; in the data active means activity change below about -50%; inconclusive means mostly about -30% to -49%; further: on the % scale 0 is the no-effect control and ±100 the full control effect
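Secreted IL-1B measured by AlphaLISA bead assay after 16 h compound exposure of THP-1 cells; compounds (final up to 57.5 uM) added 1 h before LPS (250 ng/mL) and ATP (1.25 mM) stimulation; lower signal means less secretion.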
ATXN2 expr inh – inhibitors of ATXN2 expression. Potency, µM (doses to about 57 µM), without a hit: at the highest dose activity change, negative = inhibition, hits mostly inhibitors. HEK-293 ATXN2-luciferase reporter, luminescence, 24 h. AID 1745845. actives 0.72% (n = 360,000); further: potency means the concentration at half of the fitted maximal effect; on the % scale 0 is the no-effect control and ±100 the full control effect; nearly all actives have a fitted effect of over 55% in size
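ATXN2-luciferase reporter cells (luciferase flanked by upstream and downstream ATXN2 gene portions) were treated 24 h at 37 °C with compounds at up to 57 uM. SteadyGlo luminescence gave expression; GF-AFC fluorescence gave viability.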
USP2a inh – inhibitors of human ubiquitin-specific protease USP2a. USP2 core, Ub-CHOP2 coupled fluorogenic reporter, 485/531. Potency, µM (highest dose often 38.3 µM), for the others: at the top dose activity change, negative = inhibition, actives largely listed as inhibitors. actives 0.01% (n = 330,000). AID 463254;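 further: potency means the concentration at half of the fitted maximal effect; plate controls were DMSO wells for no effect and full inhibition by NEM control for full effect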
Target sequence (O75604 whole entry, looked up): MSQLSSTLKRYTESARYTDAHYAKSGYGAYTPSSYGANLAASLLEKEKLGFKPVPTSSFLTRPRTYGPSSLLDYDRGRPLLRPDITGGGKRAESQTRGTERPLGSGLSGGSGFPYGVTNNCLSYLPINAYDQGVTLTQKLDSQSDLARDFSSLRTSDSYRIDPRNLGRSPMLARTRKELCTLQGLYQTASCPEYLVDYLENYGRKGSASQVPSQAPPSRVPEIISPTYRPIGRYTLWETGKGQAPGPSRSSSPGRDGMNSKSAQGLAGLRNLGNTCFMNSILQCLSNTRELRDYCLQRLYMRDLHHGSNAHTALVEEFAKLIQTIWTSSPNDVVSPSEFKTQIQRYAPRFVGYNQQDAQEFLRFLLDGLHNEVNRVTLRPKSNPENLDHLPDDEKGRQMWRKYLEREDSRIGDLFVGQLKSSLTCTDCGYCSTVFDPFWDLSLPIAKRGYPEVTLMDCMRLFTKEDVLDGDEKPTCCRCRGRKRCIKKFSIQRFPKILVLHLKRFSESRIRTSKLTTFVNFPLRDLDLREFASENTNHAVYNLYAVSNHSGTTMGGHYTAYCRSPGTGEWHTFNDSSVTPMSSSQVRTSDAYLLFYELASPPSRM
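USP2 core (10nM final) preincubated 30min RT with compound in 20mM Tris-HCl pH 8.0, 2mM CaCl2, 2mM beta-mercaptoethanol, 0.05% CHAPS; 25nM Ub-CHOP2 plus 25nM reporter substrate added, fluorescence (Ex485/Em531) read after 60min.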
Active calls of the source: *; i = inactive; ? = inconclusive; nt = no result shown; [ ] = another dose, or the depositor's remark. Rows were chosen to be rich in hits. Some 4.8% of all compounds tested hit in one or more screens of this group. Unless noted, the call rests on the fitted dose curve; in most records, active means well fitted curve in the direction sought with a large enough effect; inconclusive means small, poorly fitted or top-dose-only effect, or another doubt; inactive means no such curve, though single readings can be large; an effect the other way counts as inactive or inconclusive.

SMILES	USP1 inh	S2 tox	IL-1B inflam inh	ATXN2 expr inh	USP2a inh
O=C(Nc1nc(-c2ccc(Cl)s2)cs1)c1ccco1	-21.5%	i	-84.1*	18.4%	-1.6%
CC(C)CN(C(=O)C1CCCO1)c1c(N)n(CC(C)C)c(=O)[nH]c1=O (centres undefined)	-9.1%	i	9.5	4.8%	1.1%
Clc1ccc(C(c2nnnn2C2CCCC2)N2CCSCC2)cc1 (centres undefined)	-4.7%	i	-62.5*	-1.8%	1.6%
CC1(C)CC(NC(=O)c2sc3cc(Cl)ccc3c2Cl)CC(C)(C)N1	-7.9%	nt	-73.1*	-23.3%	11.3%
COc1ccc(-c2nn3c(-c4ccccn4)nnc3s2)cc1OC	-2.6%	i	-51.0*	-6.4%	-0.6%
Clc1nnc(N2CCCCC2)c2ccccc12	-16.3%	i	-81.3*	0.0%	10.6%
CC1CCN(CCNC(=O)C2CCCN(S(=O)(=O)c3cccc4nsnc34)C2)CC1 (centres undefined)	-23.2%	i	2.6	0.5%	3.0%
CCCCNc1c(-c2ccc(OC)c(SC3CCCCC3)c2)nc2ccc(C)cn12	-6.8%	10µM*	-58.8*	25.1µM*	-0.3%
Cc1ccc(S(=O)(=O)N2CCOCC2)cc1C(=O)OCC(=O)c1c(N)n(C)c(=O)n(C)c1=O	-11.1%	i	-5.7	11.2%	6.4%
C[C@@H]1CC=C[C@H]2[C@H]1C(=O)N(Cc1ccccc1)[C@H]2c1ccc2ccccc2c1Br	-20.9%	28.2µM*	-75.5*	?	-0.6%
Cc1ccc(C)c(NC(=S)NCCc2ccc(F)cc2)c1	1.7%	i	-66.8*	nt	-1.2%
CCC(c1nnnn1CCc1ccccc1)N(Cc1ccco1)Cc1cc2c(C)ccc(C)c2[nH]c1=O (centres undefined)	-17.1%	i	?	?	-18.2%
Cc1ccc(S(=O)(=O)C=CS(=O)(=O)c2ccc(C)cc2)cc1	-19.1%	?	-16.9	nt	nt
CC1=C(C(=O)OCc2ccc(C)cc2)C(c2cccc(F)c2F)CC(=O)N1 (centres undefined)	-25.6%	i	nt	-15.4%	nt
CCOC(=O)N1CCN(C(=O)COC(=O)C2CCN(S(=O)(=O)c3ccc(C)c(C)c3)CC2)CC1	-5.0%	i	19.4	6.8%	1.0%
O=C(CN(Cc1ccccc1)C(=O)CCl)c1cccc(Br)c1	-22.2%	25.1µM*	-98.4*	22.4µM*	0.5%
CCOc1cc(/C=N/Nc2cc(C)nc(-n3nc(C)cc3C)n2)ccc1O	-5.3%	?	112.7	1.26µM*	3.3%
O=C(/C=C/Sc1ccccc1)c1ccc(Cl)cc1	-15.2%	nt	-99.0*	?	2.1%
CC1=C(C(=O)Nc2cc3cn[nH]c3cc2F)C(c2ccc(Cl)cc2F)N=C(c2ccnc(Cl)c2)N1 (centres undefined)	nt	nt	nt	-0.5%	nt
COc1ccc(NC(=O)N(C)[C@H]2C[C@H]3c4[nH]c5ccc(-c6ccc(OC)cc6)cc5c4CCN3C[C@H]2[C@H](C)O)cc1	-9.2%	nt	?	22.4µM*	nt
O=C(c1ccc(S(=O)(=O)c2cccc(Cl)c2)c([N+](=O)[O-])c1)N1CCN(Cc2ccccc2)CC1	-19.1%	?	-98.9*	?	0.5%
CCCN(CCC)CCCNC(=O)c1cc2c(=O)n(CC)c3ccccc3c2s1	-8.2%	nt	-63.2*	-3.5%	4.4%
CCCS(=O)(=O)N1CCCC(C(=O)N2CCCCC2)C1 (centres undefined)	-18.7%	?	16.7	-28.4%	4.9%
COc1cccc(/C=C2/SC(=S)N(CCCC(=O)Nc3ccc(O)cc3)C2=O)c1	-20.9%	?	-84.8*	15.8µM*	-1.3%
COC(=O)c1ccc(NC(=O)Cn2c(=O)oc3ccccc32)cc1	?	i	nt	2.6%	nt
SMILES	USP1 inh	S2 tox	IL-1B inflam inh	ATXN2 expr inh	USP2a inh
O=C(c1ccc(F)c(F)c1)N1CCOc2ccc(CN3CCN(CCO)CC3)cc2C1	nt	i	nt	nt	nt
Cn1ncc2c(Nc3ccc(Br)cc3)nc(Nc3ccc(Br)cc3)nc21	-13.4%	i	-101.4*	-31.8%	-6.8%
O=C(c1ccc(N2CN(C(=O)c3ccco3)c3nc4ccccc4nc32)cc1)N1CCOCC1	-16.2%	i	-59.4*	0.8%	1.7%
Cc1ccc(C)c(N2CCN(S(=O)(=O)c3cn(C)c(C)n3)CC2)c1	-11.4%	i	nt	-13.5%	nt
CC1(C(=O)Nc2cccc(Oc3ccccc3)c2)CCN1Cc1ccccc1OC(F)F (centres undefined)	nt	i	-12.7	-2.0%	nt
CCOc1ccc(NCc2cccn2-c2nnc(N3CCC(C(=O)NCCCN4CCCCC4CC)CC3)s2)cc1 (centres undefined)	-25.5%	nt	-68.7*	nt	-0.7%
CN(c1ncccc1CNc1nc(Nc2ccc3c(c2)CC(=O)N3)ncc1C(F)(F)F)S(C)(=O)=O	nt	nt	nt	4.32µM*	nt
Oc1[nH]c2ccccc2c1N=Nc1ccc(F)cc1	?	i	-6.8	100.0%	?
CC(CCc1ccccc1)NC(=O)CCc1cn(C)c2ccccc12 (centres undefined)	-9.9%	i	-77.5*	-10.8%	-1.3%
CCN1CCN(CCCNC(=O)c2ccc3c(Cl)c4c(nc3c2)CCCC4)CC1	-13.8%	i	nt	?	-0.5%
Cc1ccc(S(=O)(=O)/N=C(\CCl)N2CCOCC2)cc1	3.4%	i	-51.5*	-30.0%	0.3%
COc1ccc(Cl)cc1Cn1c(C)c(C(=O)NCc2ccc(F)cc2)sc1=O	nt	i	-3.8	-37.6%	nt
O=C(COc1ccccc1[N+](=O)[O-])N/N=C/C=C/c1ccco1	-16.3%	i	0.0	25.3%	1.3%
Cc1cc2ccccc2cc1C(=O)c1ccccc1	?	i	42.5	8.4%	nt
CCC(=O)N1c2ccccc2CC1C(=O)NCc1cc(Br)ccc1OC (centres undefined)	-25.7%	i	nt	1.4%	nt
Cc1c(CCOC(=O)C23CC4(C)CC(C)(CC(C)(C4)C2)C3)sc[n+]1CC(=O)c1ccccc1	-3.2%	i	-192.3*	-20.0%	-8.7%
Cc1nc2c(C)c(C)c(C)c(C)c2nc1C	-17.5%	i	nt	-11.7%	1.1%
O=C(CSc1n[nH]c(-c2ccc(F)cc2)n1)N1CCN(c2ccc(F)cc2)CC1	-6.7%	nt	nt	nt	nt
COc1cccc(OC)c1C(=O)Nc1cccc(NC(=O)c2cccs2)c1	-11.0%	i	0.0	nt	3.4%
COc1cccc(Nc2nc(NCC3CCCO3)c3ccccc3n2)c1 (centres undefined)	-7.9%	?	-121.5*	?	-10.8%
CC(=O)OCC(=O)[C@@]1(O)[C@H](C)C[C@H]2[C@@H]3C=C(C)C4=Cc5c(cnn5-c5ccccc5)C[C@]4(C)[C@@H]3[C@@H](O)C[C@@]21C	nt	nt	nt	27.3µM*	nt
COC(=O)C1=C(C)NC2=C(C(=O)c3ccccc32)C1c1cccc(OC)c1 (centres undefined)	-0.7%	i	-19.4	nt	0.7%
Cc1ccc(C(=O)N[C@@H](C)CN2C3=NC[C@H](C(C)C)N3C[C@H]2Cc2ccc(O)cc2)cc1Br	6.2%	?	?	?	-0.1%
Cc1ccc(-n2c(SCC(=O)N3CC(=O)Nc4ccccc43)nc3ccccc3c2=O)cc1	-6.7%	i	-74.4*	-16.3%	-2.6%
Cc1cccc(NC(=O)c2sc3nc4n(c(=O)c3c2C)N=C(c2ccc(F)cc2)CS4)c1C	1.7%	i	nt	-7.9%	nt
